Compound activity from PubChem.
TWEAK-Fn14 inh – inhibitors of TWEAK-Fn14 interaction signaling. TWEAK-stimulated Fn14 reporter cells, luciferase luminescence, 8 h. inhibition, % at 10 µM. actives 2% (n = 360,000). AID 1159606; in the data active means inhibition above about 50%
TROY NFkB inh – TROY signaling inhibition; Q293 LMP1-TROYcd NF-kB luciferase reporter, 4 h; inhibition, % at 10 µM; actives 0.98% (n = 360,000); AID 1347056;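 active means compounds whose plate-normalised and pattern-corrected inhibition of the luciferase reporter signal at the single screening dose is 50% or more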
LGR2 antag – inhibitors of bursicon-induced Drosophila LGR2 receptor cAMP signaling. HEK293 LGR2, CRE-luciferase, bursicon-stimulated, 4 h. inhibition, % at 9.99 µM. actives 0.35% (n = 380,000). AID 720647;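 active means drop in luminescence signal, shown as inhibition above about 50% in the replicate tests, limit read from the data, passing the limit was not always enough; inconclusive means probably only some replicates passing the limit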;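 further: agonist challenge used bursicon conditioned medium at about half maximal strength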
HSP90 refold inh – inhibitors of HSP90 luciferase refolding in rabbit reticulocyte lysate | luciferase refolding luminescence, 3 h | inhibition, % at 5.6 µM | actives 0.91% (n = 290,000) | AID 1789;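 active means inhibition above the screen-wide mean plus 3 SD, computed separately per campaign, cut at about 16% in these data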;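 further: 0% = DMSO wells and 100% = 60 µM geldanamycin wells; inhibitors lower the luminescence because luciferase stays unfolded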
Starred values were filed as active, the others as inactive. Hits are enriched below; roughly 2.2% of the tested compounds scored in any of these assays.

Screening Nc1cccc(SC2CC(=O)N(c3ccc(Cl)cc3C(=O)c3ccccc3)C2=O)c1 (centres undefined) returned TWEAK-Fn14 inh 54*, TROY NFkB inh 41 and LGR2 antag 8.
C#CCCC[C@@H]1OC(=O)CNC(=O)C([C@@H](C)CC)NC(=O)[C@@H]2CCCN2C(=O)C([C@@H](C)CC)OC(=O)[C@H](Cc2ccccc2)N(C)C(=O)[C@H](C(C)C)NC(=O)C1(C)C (some centres undefined) was read as TWEAK-Fn14 inh 4, TROY NFkB inh 9 and LGR2 antag 10.
`N#Cc1cccc(-c2ccc([C@@H]3[C@@H](CO)N4CCCCN(C(=O)Cc5cccnc5)C[C@H]34)cc2)c1` gave LGR2 antag -12.
For CC(C)OC(=O)c1c(N)n(CC2CCCO2)c2nc3ccccc3nc12 (centres undefined) the results were TWEAK-Fn14 inh 10, TROY NFkB inh 3 and HSP90 refold inh 16*.
Screening CC(=O)OC1C(O)C(C)OC(OC2C(OC(=O)C3CCC4C(C3)OC3(CC(OC(=O)/C=C/c5ccccc5)C(C)CO3)C43CO3)OC(C)C(O)C2OC(C)=O)C1O (centres undefined) returned TWEAK-Fn14 inh 101*, TROY NFkB inh 84* and LGR2 antag 99*.
C[C@@H]1O[C@@H](O[C@@H]2C=C3CC[C@@H]4C(CC[C@]5(C)[C@@H](c6ccc(=O)oc6)CC[C@]45O)[C@@]3(C)CC2)[C@H](O)[C@H](O)[C@H]1O (some centres undefined) was read as TWEAK-Fn14 inh 86*, TROY NFkB inh 51* and LGR2 antag 86*.
C[C@@H]1C[C@@H]([C@H](O)CC2CC(=O)NC(=O)C2)C(=O)[C@@H](C)C1 was read as TWEAK-Fn14 inh 80*, TROY NFkB inh 53* and LGR2 antag 79*.
CCCN1[C@@H]2Cn3c(ccc(-c4cccc(OC)c4)c3=O)[C@H]1[C@@H](C(=O)OC)[C@@H]2CO was read as LGR2 antag -1.
`O=C(Cc1ccccn1)N1CCCCN2[C@H](C1)[C@@H](c1ccc(Br)cc1)[C@@H]2CO` gave LGR2 antag 0.
`C/C1=C\[C@@H](C)C/C=C/[C@H]2[C@@H]3O[C@]3(C)[C@@H](C)[C@H]3[C@H](Cc4c[nH]c5ccccc45)NC(=O)[C@]32C(=O)/C=C/C(=O)[C@@H]1O` gave TWEAK-Fn14 inh -125, TROY NFkB inh -53 and HSP90 refold inh 3.
O=C(Cc1cccnc1)N1CCCCN2[C@H](CO)[C@@H](c3ccc(C#CC4CCCC4)cc3)[C@H]2C1 was read as LGR2 antag -12.
`COCCOC(=O)c1c(N)n(Cc2ccccc2)c2nc3ccccc3nc12` gave TWEAK-Fn14 inh 20, TROY NFkB inh 65* and HSP90 refold inh 10.
For CCn1c(O)c(N=Nc2cccc(S(=O)(=O)N3CCOCC3)c2)c(=O)n(CC)c1=S the results were TWEAK-Fn14 inh 20, TROY NFkB inh 6, LGR2 antag 9 and HSP90 refold inh 4.
CCN(CC)S(=O)(=O)c1ccc(NN=C(C#N)C#N)cc1 was read as TWEAK-Fn14 inh 67*, TROY NFkB inh 63* and HSP90 refold inh 1.
O=C1NC(=S)NC(=O)C1=Cc1cccn1-c1ccc(O)cc1 was read as TWEAK-Fn14 inh 71*, TROY NFkB inh 49 and HSP90 refold inh 1.
O=C1C=CC(=O)C2C1C1(Cl)C(Cl)=C(Cl)C2(Cl)C1(Cl)Cl (centres undefined) was read as TWEAK-Fn14 inh 57*, TROY NFkB inh 46 and LGR2 antag 5.
`O=C(O)c1cc[c]([Hg][Cl])cc1` gave TWEAK-Fn14 inh 65* and TROY NFkB inh -6.
CC1=CC2OC3CC4OC(=O)C=CC=CC(C(C)O)OCC(O)C(C)CC(=O)OCC2(CC1O)C4(C)C31CO1 (centres undefined) was read as TWEAK-Fn14 inh 99*, TROY NFkB inh 84* and LGR2 antag 107*.
`C[C@H]1CN([C@@H](C)CO)C(=O)c2c(c3ccccc3n2C)-c2ccccc2CO[C@@H]1CN(C)C(=O)Oc1ccccc1` gave LGR2 antag -5.
For COc1ccc(C#Cc2ccc([C@H]3[C@@H](CO)N4CCCCN(C(=O)Cc5ccncc5)C[C@H]34)cc2)cc1 the results were LGR2 antag -20.
CC(=O)OC1CC(OC2C(O)CC(OC3C(O)CC(OC4CCC5(C)C(CCC6C5CCC5(C)C(C7=CC(=O)OC7)CCC65O)C4)OC3C)OC2C)OC(C)C1OC1OC(CO)C(O)C(O)C1O (centres undefined) was read as TWEAK-Fn14 inh 80*, TROY NFkB inh 43 and LGR2 antag 86*.
COC(=O)[C@H]1[C@H](CO)[C@H]2Cn3c(ccc(-c4ccncc4)c3=O)[C@@H]1N2S(=O)(=O)c1ccccc1F was read as LGR2 antag -14.
For C[C@@H]1O[C@@H](O[C@H]2C[C@@H](O)[C@]3(CO)[C@H]4[C@H](O)C[C@]5(C)[C@@H](C6COC(=O)C6)CC[C@]5(O)[C@@H]4CC[C@]3(O)C2)[C@H](O)[C@H](O)[C@H]1O (some centres undefined) the results were TWEAK-Fn14 inh 71*, TROY NFkB inh 46, LGR2 antag 81* and HSP90 refold inh 3.
Screening O=C(O)[C@H]1[C@H](CO)[C@H]2Cn3c(ccc(-c4cncnc4)c3=O)[C@@H]1N2C(=O)NC1CCCC1 returned LGR2 antag -15.
O=[N+]([O-])c1ccc(C2C3C(c4ccccc4)=NC4(CCCC4)N32)cc1 (centres undefined) was read as TWEAK-Fn14 inh 2, TROY NFkB inh -1, LGR2 antag 16 and HSP90 refold inh 0.
`Cc1cccc(C)c1-n1nnnc1C(CCc1ccccc1)N1CCC(n2c(=O)[nH]c3ccccc32)CC1` (centres undefined) gave TWEAK-Fn14 inh 107*, TROY NFkB inh 81* and LGR2 antag 11.
Nc1c(C(=O)NCc2ccco2)c2nc3ccccc3nc2n1Cc1ccccc1 was read as TWEAK-Fn14 inh 50*, TROY NFkB inh 43, LGR2 antag 5 and HSP90 refold inh 6.
Screening CC(C)[C@H]1C(=O)O[C@H](C(C)C)C(=O)N(C)[C@@H](C(C)C)C(=O)O[C@H](C(C)C)C(=O)N(C)[C@@H](C(C)C)C(=O)O[C@H](C(C)C)C(=O)N1C returned TWEAK-Fn14 inh 56*, TROY NFkB inh 56* and HSP90 refold inh -3.
CC[n+]1c(-c2ccccc2)c2cc(N)ccc2c2ccc(N)cc21 was read as TWEAK-Fn14 inh 95*, TROY NFkB inh 53* and LGR2 antag 39.
`CC1=CC2/C=C(\C)CCC(O)C(O)/C=C/C(=O)C23C(=O)NC(CC(C)C)C3C1C` (centres undefined) gave TWEAK-Fn14 inh 93*, TROY NFkB inh 61* and HSP90 refold inh 3.
For CN(C)c1ccc(/C=C/C=C/c2sc3ccccc3[n+]2C)cc1 the results were TWEAK-Fn14 inh 41, TROY NFkB inh 20, LGR2 antag 27 and HSP90 refold inh 1.
